Compound activity (PubChem)
Rows were chosen to be rich in hits. Some 10% of all compounds tested hit in one or more screens of this group.
SARS PLP yeast: qHTS of Yeast-based Assay for SARS-CoV PLP; S. cerevisiae expressing SARS-CoV PLpro, growth rescue; Potency, µM (doses to about 32.9 µM), without a hit: at the highest dose activity, positive = growth rescue, most hits filed as activators; hit rate 0.19% among 330,000; further: 0% is about no effect; nearly all actives have a fitted effect of over 55% in size
Pf growth 48h: Primary qHTS for delayed death inhibitors of the malarial parasite plastid, 48 hour incubation. P. falciparum luciferase growth in erythrocytes, 48 h. hit rate 5.9% among 310,000. Potency, µM (highest dose often 28.7 µM), for inactives: top-dose activity change, negative = inhibition, usual class: inhibitors. AID 504832, 2011; active means well fitted inhibition curve with a large enough effect; inconclusive means small, poorly fitted or top-dose-only effect, or another doubt; inactive means no such curve, though single readings can be large or run the other way; further: on the % scale 0 is the no-effect control and ±100 the full control effect
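Growth was read as firefly luciferase luminescence after a 48 h, 37 C, 5% CO2 exposure of compounds to reporter-bearing P. falciparum cultures (0.1% parasitemia, 2% hematocrit final) in Albumax-supplemented RPMI 1640.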
Pf growth 96h: Primary qHTS for delayed death inhibitors of the malarial parasite plastid, 96 hour incubation; P. falciparum luciferase reporter growth, 96 h; Potency, µM (highest dose often 28.7 µM), for inactives: top-dose activity change, negative = inhibition, actives largely listed as inhibitors; hit rate 6.9% among 320,000; AID 504834, 2011; active means well fitted inhibition curve with a large enough effect; inconclusive means small, poorly fitted or top-dose-only effect, or another doubt; inactive means no such curve, though single readings can be large or run the other way; further: on the % scale 0 is the no-effect control and ±100 the full control effect
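Cell-based qHTS: luciferase-tagged P. falciparum in erythrocytes (2% hematocrit, 0.05% parasitemia final) incubated with compounds for 96 hours, 37 C, 5% CO2; luciferase detection reagent then added and luminescence measured.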
NS1 function inh: qHTS Assay for Inhibitors of Influenza NS1 Protein Function; hit rate 0.4% among 270,000; Potency, µM (highest dose often 46.1 µM), inactives show top-dose activity, positive = more growth; AID 2326, 2010; further: actives are rising curves; nearly all actives have a fitted effect of over 50% in size
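Read-out: OD600 growth recovery of NS1-expressing budding yeast. Cells grown overnight at 30C in -URA glucose medium, washed, resuspended and diluted 1:100 in 2% galactose assay medium, pH 6.0. Same strain lacking NS1 served as positive control.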
* hit, by the source's call; ? = inconclusive; nt = not tested or not shown. Unless noted, the call rests on the fitted dose curve. Potency means the concentration at half of the fitted maximal effect.

SMILES	SARS PLP yeast	Pf growth 48h	Pf growth 96h	NS1 function inh
CCCNC(=O)c1ccccc1NC(=O)c1ccc2c(c1)NC(=O)C(C)S2 (stereo not drawn)	-7%	?	?	-15%
CCOP(=O)(OCC)C(Nc1ccc(C(=O)O)cc1)c1ccccc1 (stereo not drawn)	1%	-1%	5%	0%
COc1ccc(C2c3ccc4ccccc4c3Oc3ncn(CCN(C)C)c(=N)c32)cc1 (stereo not drawn)	-2%	2.3µM*	?	-10%
CN(CC(=O)Nc1cccc(F)c1)C(=O)c1ccc(-c2cccc(C(F)(F)F)c2)o1	-4%	0.33µM*	0.12µM*	nt
CC(C)c1c(C(=O)N/N=C/C=C/c2ccccc2)nnn1-c1nonc1N	0%	6%	?	6%
COc1ccc(NC(=O)c2cccnc2Cl)c(S(=O)(=O)N2CCOCC2)c1	5%	21%	nt	3%
O=[N+]([O-])c1ccc(/C=N/Nc2nc(N3CCOCC3)nc(N3CCOCC3)n2)cc1	0%	-8%	-3%	0%
COc1ccc(NS(=O)(=O)c2ccc(C)c(NC(=O)c3ccc(C)c(S(=O)(=O)N4CCOCC4)c3)c2)cc1	-1%	?	15µM*	?
CCN1C(=O)/C(=C/c2ccc(C)s2)NC1=S	?	8%	nt	-8%
CCCn1c(O)c(N=NC(=O)c2cccnc2)c2cc(Br)ccc21	-3%	5.9µM*	5.9µM*	-31%
CCn1c(SCc2ccccc2)nnc1-c1cccs1	-4%	9.3µM*	?	-21%
N#Cc1ccc(CSc2nnc(-c3cccs3)n2-c2ccccc2)cc1	0%	?	17µM*	-50%
Cc1ccc2c(c1)C1CN(C)CCC1N2C(=O)Nc1ccc(Cl)cc1 (stereo not drawn)	-8%	10µM*	10µM*	-22%
COc1ccc(C(=O)Nc2ccccc2[N+](=O)[O-])cc1S(=O)(=O)N1CCOCC1	2%	-14%	?	-16%
Cc1cc(C)cc(-n2c(C)cc(/C=N/NC(=O)c3cccc([N+](=O)[O-])c3C)c2C)c1	7%	nt	12µM*	16%
CC(=O)c1ccc(NC(=O)COC(=O)c2ccccc2N=Nc2ccc(N(C)C)cc2)cc1	3%	?	?	9%
COc1cc(C(=O)OCC#N)ccc1OCc1c(C)noc1C	0%	-29%	?	-2%
C=CCOc1ccc(/C=C/C(=O)OCC(=O)NCC(=O)Nc2c(C)cc(C)cc2C)cc1	-4%	2%	1%	nt
Cc1cc(/C=N/NC(=O)c2ccccn2)c(C)n1-c1cccc([N+](=O)[O-])c1	1%	-6%	4.7µM*	nt
CCC(Sc1ccccc1C(=O)O)C(=O)O (stereo not drawn)	-7%	nt	nt	0%
CCC(CC)NC(=O)Cc1ccc(S(=O)(=O)N2CCOCC2)s1	5%	nt	-18%	18%
COCCNC(=O)c1cc2cc(Br)cc(OC)c2oc1=O	-1%	12%	?	-3%
Clc1ccc(OCc2nn3c(-c4ccco4)nnc3s2)cc1	-17%	15µM*	-23%	-145%
CCc1nnc(NC(=O)CCc2ccccc2OC)s1	-5%	0%	2%	-2%
Cn1c(=O)oc2cc(S(=O)(=O)N3CCOCC3)ccc21	nt	?	52%	5%
SMILES	SARS PLP yeast	Pf growth 48h	Pf growth 96h	NS1 function inh
COc1ccc(C2C(C(C)=O)=C(C)Nc3ncnn32)cc1 (stereo not drawn)	-3%	0%	?	-12%
COc1cc(CO)c(OC)c([N+](=O)[O-])c1	6%	34%	53%	3%
COc1cc(Br)cc2cc(C(=O)N3CCOCC3)c(=O)oc12	3%	39%	3.3µM*	20%
CCN(CC)C(=O)CSc1nc2ccccc2c(=O)n1CCC(=O)NCc1ccc(F)cc1	0%	9.3µM*	?	7%
Nc1nnnn1CCO	nt	nt	nt	3%
O=C(Nc1ccccc1C(=O)N1CCCCCC1)c1cccc(S(=O)(=O)N2CCOCC2)c1	2%	12µM*	?	-2%
CC(=O)OCC(=O)[C@@]1(O)CCC2C3CCC4=CC(=O)CC[C@]4(C)C3=CC[C@@]21C (stereo partly drawn)	nt	5%	-29%	nt
Cc1ccc2nc(Nc3nc(CSc4nnc(C)s4)cc(=O)[nH]3)nc(C)c2c1	0%	?	3.3µM*	9%
Cc1ccc(CSc2nnc(-c3cccs3)n2C)cc1	-33%	12µM*	16%	-42%
CCOc1cc(CNc2ccc(OC)cc2)cc(Br)c1OCC(=O)NC(C)(C)C	-25%	?	9.3µM*	4%
Cc1ccccc1-n1nc(C)c2cc(C(=O)N3CCN(S(=O)(=O)c4ccc(F)cc4)CC3)sc21	1%	4.7µM*	nt	-47%
CCOC(=O)C1(CCc2ccccc2)CCN(C(=O)[C@@H]2C[C@@H](C)NC(=S)N2)CC1	-3%	?	?	7%
COC(=O)C1=C(c2ccc(F)cc2F)C[C@@H]2CC[C@H]1N2C(=O)NCCOc1ccccc1	-19%	?	4.1µM*	nt
CC(=O)Oc1ccc(-c2cccc(C(=O)OCC(=O)N(C)c3ccccc3)c2)cc1	-15%	-88%	15µM*	-14%
CN(C)c1ccc(N=Nc2ccccc2C(=O)OCC(=O)N(C)c2ccccc2)cc1	-16%	13µM*	?	18%
Cc1cc(NC(=O)CSc2nc3ccccc3c(=O)n2Cc2ccc(F)cc2)no1	2%	?	12µM*	-1%
COc1ccc(C(O)(C(C)C)C(CN2CCOCC2)c2ccc(Cl)cc2)cc1 (stereo not drawn)	-6%	8.3µM*	0%	-4%
COc1cc(CCC(=O)Nc2ccc(S(=O)(=O)NC3=NCCCCC3)cc2)cc(OC)c1OC	-1%	-29%	10µM*	nt
Cc1cc(C)cc(-n2c(C)cc(/C=N/NC(=O)c3ccncc3)c2C)c1	0%	?	?	3%
COc1cccc(C2C(C(C)=O)=C(C)Nc3ncnn32)c1 (stereo not drawn)	-1%	-2%	79%	3%
Cn1c(SCc2ccc(Br)cc2)nnc1-c1cccs1	-4%	?	?	-141%
CCOC(=O)C1=C(N)n2c(s/c(=C/c3ccco3)c2=O)=C(C(=O)OC)C1c1ccco1 (stereo not drawn)	-4%	13µM*	?	?
O=C(Cc1ccc(S(=O)(=O)N2CCCCC2)s1)Nc1ccc(F)cc1F	5%	-26%	13µM*	29%
O=c1[nH]c2ccccc2n1CCCN1CCCCC1	1%	-12%	?	0%
CCn1c(SCc2ccccc2)nnc1C1CCN(S(=O)(=O)c2ccc(OC)cc2)CC1	2%	?	?	-14%
